# About 83,000 compounds went through this panel and 20% of them were active in at least one assay; those are over-represented in the sample as a whole.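 48-hour exposure, single concentration, 96-well plates; percent growth endpoint where 0 means no net growth. Active: below 10.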 Unmarked numbers belong to inactive results. Calls of active or inactive are those of the source.
# Test system: U251 CNS
# Assay: NCI-60 one-dose screen, 48 h (100 = growth as untreated, 0 = no growth, -100 = all killed)
# Conditions: 10 µM unless noted
# Method: Growth inhibition of the U251 human tumor cell line is measured as a screen for anti-cancer activity. Cells are grown in 96 well plates and exposed to the test compound for 48 hours. Compounds are tested at a single concentration, which is 10^-5 M for most compounds. The reported endpoint is percent growth (GI% or GIPRCNT), where numbers from 0 - 100% represent growth inhibition, and numbers from -100% - 0 represent cell death. For example, a value of 40 represents 60% growth inhibition. A value of 0 means no net growth occurred over the course of the experiment. A value of -40 indicates 40% of cells at the beginning of the experiment died by the end of the experiment. A value of -100 means all cells are dead at the end of the experiment.
# NCI-60 Human Tumor Cell Lines Screen was performed using the standard one-dose NCI protocol, which is described in more detail at https://dtp.cancer.gov/discovery_development/nci-60/default.htm.
# Compounds with GIPRCNT values below 10 were considered active. Activity score was based on GIPRCNT using the following formula: […]
# Score is 0 for GIPRCNT values of 100 or above, 50 for GIPRCNT values of 0, and 100 for GIPRCNT values of -100.
row,SMILES,growth
1,O=c1c2c3c(sc2nc(N/N=C/c2cn(-c4ccccc4)nc2-c2ccc(Cl)cc2)n1Cc1ccccc1)CCCC3,111%
2,C=C(C)C(=O)Nc1ccc(NC(C)C)cc1,123%
3,CC1=C(O)C(=O)C(C(C#N)(C#N)C(C#N)C#N)C1 (stereo not given),113%
4,O=Nc1c(O)c(Cl)cc2ccccc12,65.6%
5,COC(=O)[C@@H]1CCCN1C(=O)[C@@H]1CCCN1C(=O)[C@H](Cc1ccccc1)NC(=S)Nc1cc(C(F)(F)F)cc(C(F)(F)F)c1,7.88% (active)
6,COc1ccc(-c2nn(-c3ccc(Cl)cc3)cc2-c2nc3ccccc3[nH]2)cc1,104%
7,CC(C)(C)c1cc(C(C)(C)C)cc(S(=O)(=O)Nc2cc3ccccc3cc2C(=O)NCCN)c1,-21.8% (active)
8,CNC(=O)c1cc(Oc2ccc(NC(=O)Nc3ccc(Cl)c(OC(F)(F)F)c3)c(F)c2)ccn1,32.3%
9,Cn1ccnc1C(=O)/C=C/c1ccc(CC(=O)Nc2ccccc2)cc1,7.03% (active)
10,O=C1Nc2ccc(Br)cc2C12Oc1ccccc1C1CC(c3ccc(F)cc3)=NN12 (stereo not given),90.9%
11,O=C(/C=C/c1cc(CN2CCOCC2)c(O)c2ncccc12)c1cc(CN2CCOCC2)c(O)c2ncccc12,3.35% (active)
12,O=C(CN(C(=O)Cn1c(=O)n2nnnc2c2ccccc21)c1ccccc1C(F)(F)F)Nc1ccc(C(F)(F)F)cc1,99.1%
13,O=C1NC(=O)C(c2ccc(Cl)cc2Cl)N1 (stereo not given),103%
14,COc1cc(Nc2cc(C)nc(N3CCN(c4ccnc5cc(Cl)ccc45)CC3)n2)cc(OC)c1,9.56% (active)
15,FC(F)(F)c1nc2c(NCc3ccc(-c4ccccc4)cc3)cccc2[nH]1,66.6%
16,CC/C=C\C/C=C\C[C@H]1C/C=C2/C(=O)C=C[C@@H]2C/C=C\CCC(=O)O1,-23.2% (active)
17,COc1ccc(O)c(N=Nc2nccs2)c1,54.4%
18,COC(=O)c1cccc(NC(=O)c2ccc(-c3cccc(N)c3)o2)c1,104%
19,CC[C@@H](C(=O)[C@@H](C)[C@@H](O)[C@H](C)[C@@H]1O[C@@H]([C@@H](CC)C(=O)O)CC[C@@H]1C)[C@H]1OC2(C=C[C@@H](O)[C@]3(CC[C@@](C)([C@H]4CC[C@](O)(CC)[C@H](C)O4)O3)O2)[C@H](C)C[C@@H]1C (stereo not given in full),0.353% (active)
20,Brc1ccc(-c2csc(Nc3ccccn3)n2)cc1,166%

row,SMILES,growth
1,CC/C=C\C[C@H](O)C/C=C1/C(=O)C=C[C@@]1(C)C/C=C\CCCC(=O)OC,94.2%
2,c1ccc(CCNc2ncnc3[nH]ncc23)cc1,94.1%
3,COc1ccc(CCNc2nc3c(c(=O)n(Cc4ccc(Br)cc4)c(=O)n3C)n2C)cc1OC,92%
4,COc1cc(/C=C/C(=O)c2cccnc2Nc2ccc(F)cc2)cc(OC)c1OC,24.1%
5,NC(=NCCCC1(c2ccccc2)CCCC1)Nc1ccc(Cl)cc1,-26.6% (active)
6,Cc1cc(N2CCCC2)nc(NC2CCCC(Nc3ccnc4cc(Cl)ccc34)C2)n1 (stereo not given),-96.1% (active)
7,COc1cccc(/C=N/NC(=O)c2ccccc2Nc2ccnc(C(F)(F)F)c2)c1O,17.1%
8,CC[C@@H]1O[C@H](O[C@@H](c2cnc[nH]2)[C@H](NC(=O)c2nc([C@H](CC(N)=O)NC[C@@H](N)C(N)=O)nc(N)c2C)C(=O)N[C@H](C)[C@H](O)[C@H](C)C(=O)N[C@@H](C(=O)NCCc2nc(-c3nc(C(=O)NCCCCN=C(N)N)cs3)cs2)[C@@H](C)O)[C@H](O[C@@H]2O[C@H](CO)[C@H](O)[C@H](OC(N)=O)[C@@H]2O)[C@H](C)[C@@H]1C,35.3%
9,CCOC(=O)n1cc(-c2nonc2-c2cn(C)c3ncccc23)c2ccccc21,83.2%
10,CNC(=O)c1cc(Oc2ccc(NC(=O)Nc3ccc(Cl)c(SC)c3)c(F)c2)ccn1,56%
11,Cc1nn(-c2ccc(F)cc2)c2ncnc(Oc3ccc(NC(=O)Nc4ccc(Cl)c(C(F)(F)F)c4)cc3)c12,97.9%
12,CCN1CCN(c2nc(NCCNc3ccnc4cc(Cl)ccc34)c3ccccc3n2)CC1,-16.7% (active)
13,COc1cc(-c2ccc3c(c2)NC(=O)/C3=C\c2ccc[nH]2)ccc1O,15.4%
14,O=[N+]([O-])c1ccc(Nc2nc(NCCN3CCOCC3)ncc2[N+](=O)[O-])cc1,88.6%
15,CC(C)n1c(/C=C/[C@@H](O)C[C@@H](O)CC(=O)O)c(-c2ccc(F)cc2)c2ccccc21,15.9%
16,OCCN1CCN(c2nc(Nc3ccc(-c4nc5ccccc5[nH]4)cc3)c3cn[nH]c3n2)CC1,-99.7% (active)
17,Clc1ccc2c(NCCCCNc3nc(N4CCOCC4)nc4ccccc34)ccnc2c1,-59.6% (active)
18,COc1cc(-c2nc3cc(Cl)c(Cl)cc3[nH]2)ccc1OCC(=O)N=Nc1c(O)[nH]c2ccccc12,-92% (active)
19,NC(=NCCCOc1ccc(Cl)cc1)Nc1ccc(C(F)(F)F)cc1,33%
20,COc1ccc(NC(=O)c2ccc(/C=C/C(=O)c3ncc[nH]3)cc2)cc1,18.8%
